High-throughput results as filed in PubChem BioAssay.
HEK293 tox = kills HEK 293 cells | HEK 293 viability, ATP luminescence (CellTiter-Glo), 48-72 h | hit rate 6.6% among 94,000 | AID 1345083 | Potency, µM (series often up to 115 µM), for the others: at the top dose activity change, negative = cytotoxicity, most hits filed as inhibitors; further: nearly all actives have a fitted effect of over 60% in size
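250 HEK 293 cells/well; compound by pintool; incubated 48 or 72 hr at 37 degree Celsius; CellTiter-Glo added, 10 min RT, luminescence imaged.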
NIH3T3 tox = kills NIH 3T3 cells. NIH 3T3 viability, CellTiter-Glo ATP luminescence, 48-72 h. Potency, µM (highest dose often 96.7 µM), for the others: top-dose activity change, negative = cytotoxicity, usual class: inhibitors. hit rate 4.3% among 94,000. AID 1345082; further: nearly all actives have a fitted effect of over 55% in size
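Viability of NIH 3T3 cells after 48 or 72 hr compound treatment at 37 °C was assessed by CellTiter-Glo, with luminescence imaged following a 10 min room-temperature step.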
NPR1 antag = antagonists of human natriuretic peptide receptor Npr1; HEK293 hNpr1 GloSensor cGMP, ANP-stimulated luminescence; Potency, µM (highest dose often 46.3 µM), for the others: top-dose activity change, negative = inhibition, usual class: inhibitors; hit rate 1.6% among 76,000; calls by dose curve; further: nearly all actives have a fitted effect of over 60% in size
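Compound pre-incubated 30 min at room temperature on GloSensor-loaded HEK293 cells stably carrying hNpr1 and the pGS-40F cGMP biosensor. Stimulation uses hNppA at 0.1 nM final; luminescence is taken at baseline and 20 min post-agonist.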
Luciferase inh = blocks purified firefly luciferase enzyme activity | purified P. pyralis luciferase, luminescence, biochemical | Potency, µM (doses to about 115 µM), actives largely listed as inhibitors | hit rate 2.5% among 76,000; further: nearly all actives have a fitted effect of over 65% in size
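Purified 10nM P. pyralis luciferase with 10uM D-luciferin and 10uM ATP in 50mM Tris acetate pH 7.5, 10mM Mg acetate, 0.01% Tween-20, 0.05% BSA. qHTS titration; luminescence read by CCD imager.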
GPT2 inhibitor = inhibitors of human GPT2 alanine aminotransferase; Q8TD30; Recombinant GPT2, coupled pyruvate oxidase/HRP Amplex Red fluorescence; Potency, µM (titrated, usually from 57.7 µM), without a hit: top-dose activity change, negative = inhibition, most hits filed as inhibitors; hit rate 0.25% among 100,000; AID 1671188; further: nearly all actives have a fitted effect of over 60% in size
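GPT2 10ng/uL, a-KG 250uM, L-Ala 2mM, HEPES pH7.5 + 0.0001% Tween; 30 min RT. Then Amplex mix (PO/HRP/ThPP), 30 min RT dark, fluorescence. AOA 50uM used as positive control.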
An asterisk follows results filed as active; i = inactive; ? = inconclusive; . = no result shown; [ ] = another dose, or the depositor's remark. The list is not random: actives were taken first. Their share in the collection is about 10%. Unless noted, the call rests on the fitted dose curve; in most records, active means well fitted curve in the direction sought with a large enough effect; inconclusive means small, poorly fitted or top-dose-only effect, or another doubt; inactive means no such curve, though single readings can be large; an effect the other way counts as inactive or inconclusive. On the % scale 0 is the no-effect control and ±100 the full control effect; potency means the concentration at half of the fitted maximal effect.

SMILES | HEK293 tox | NIH3T3 tox | NPR1 antag | Luciferase inh | GPT2 inhibitor
Cc1nn2c(c1-c1ccccc1N1CCCC1)N(C(=O)c1ccc(F)cc1)CCC2 | 71µM* | ? | -16%[70.6 µM] | i | 3%[88.5 µM]
COc1ccc(C(=O)N2CCOCC3(CN(Cc4cccc(C#N)c4)C3)C2)cc1OC | ? | 79µM* | 7%[70.6 µM] | i | 0%[88.5 µM]
COc1cc(F)cc(-c2cccc(CCOc3cnc4c(ccn4CC(=O)O)c3)c2)c1 | ? | ? | 0%[70.6 µM] | i | -9%[88.5 µM]
Cc1ccc(-c2nnc([C@H]3CCN(Cc4ccc(S(C)(=O)=O)cc4)C3)o2)cc1 | ? | ? | ? | i | -25%[88.5 µM]
CC(CCc1ccccc1)NC(=O)CN1C(=O)NC(c2ccc(Cl)cc2)C2=C1COC2=O (stereo not drawn) | 40µM* | ? | -4% | i | i
CC1=C[C@@H](CNC(=O)CN(C)C)[C@H](C(C)C)C[C@H]1Cc1nc2ccc(Cl)cc2[nH]1 | ? | 89µM* | -4%[70.6 µM] | i | 4%[88.5 µM]
COc1ccccc1Nc1ccnc(N2CCN(C(=O)c3ccccc3)CC2)n1 | ? | 35µM* | . | . | 5%
O=C(CC1CCCCC1)N1CCC2(CC1)CC(N(Cc1ccc(F)cc1)C1CC1)CCO2 (stereo not drawn) | 50µM* | ? | 3% | i | i
Cc1ccc(CN2C(=O)[C@@H]3C[C@@H](O)CN3C3(CN(Cc4cccs4)C3)C2=O)o1 | 5%[172 µM] | 1%[174 µM] | -2%[70.6 µM] | i | 1%[88.5 µM]
CN1CCC(NC(=O)c2nc3nc(-c4ccccc4)c(-c4cccc(O)c4)cc3n2C)CC1 | 35µM* | 11µM* | -6% | i | 1%
O=C(NCC(F)F)c1ccc2nnc(-c3cccc(OC(F)(F)F)c3)n2c1 | -29% | -27% | . | . | i
COC(=O)c1ccc2nc(C[C@@H]3C[C@@H](C(C)C)[C@H](CNCc4ccccc4O)C=C3C)[nH]c2c1 | 22µM* | 20µM* | ? | i | i
COc1ccc(-c2cc(C(=O)O)cc(S(=O)(=O)N3CCN(C)CC3)c2)cc1 | -1% | -6% | -2% | i | i[11.5 µM]
Cc1ccc(C)c(CCNC(=O)[C@H]2CNC[C@H](C(=O)N3CCOCC3)C2)c1 | -9% | -17% | 3% | i | -5%
CN(C)CCNC(=O)C1(CCO)CC12CCOCC2 (stereo not drawn) | -18% | -20% | -2% | i | -5%
COc1ccnc(-c2nnc3ccc(N(C)CCN(C)C)nn23)c1 | 2%[172 µM] | 100µM* | 1%[70.6 µM] | i | 1%[88.5 µM]
Cc1nn2c(c1-c1ccnn1C(C)C)N(Cc1ccc3c(c1)CCO3)CCC2 | ? | 32µM* | -2%[70.6 µM] | i | i
CC1CCN(CC2CCCN(C(=O)Nc3ccccc3F)CC2)CC1 (stereo not drawn) | ? | ? | 1% | i | i
COc1ccccc1-c1[nH]nc2ncc(-c3ccccc3F)nc12 | ? | 35µM* | -24%[70.6 µM] | i | 0%[88.5 µM]
COc1ccc(Nc2ccnc(N3CCCC(C(=O)N4CCOCC4)C3)n2)cc1 (stereo not drawn) | ? | -24% | . | . | i
COc1ccc(-c2ccc3c(c2)C(=O)N2CCN(C(=O)CC(C)(C)C)C[C@@H]2C(=O)N3)cc1 | ? | ? | -1%[70.6 µM] | i | -19%[88.5 µM]
O=C(c1ccco1)N1CCC(c2noc(CO)n2)C1 (stereo not drawn) | 1% | -5% | -21% | i | i
O=C(Nc1ccc(F)cc1)c1nc2sccn2c1-c1cccc(C(F)(F)F)c1 | 50µM* | ? | . | . | i
CN(c1ccccc1)c1ccc2nnc(-c3ccccn3)n2n1 | ? | ? | 2%[70.6 µM] | ? | -5%[88.5 µM]
CN(C)C[C@@H]1CN(Cc2ccccn2)C[C@H]1NC(=O)c1ccc(Cl)s1 | 79µM* | -9% | -1% | i | i
SMILES | HEK293 tox | NIH3T3 tox | NPR1 antag | Luciferase inh | GPT2 inhibitor
COc1cccc(C(=O)N2CCC(N3C(=O)c4c(c(C)nn4-c4ccccc4)C3C(C)C)CC2)c1 (stereo not drawn) | 45µM* | 35µM* | . | . | .
C=CCc1ccccc1OCCN(C)Cc1cnc2ccccc2n1 | ? | -8% | -3% | i | -2%
O=C(c1c[nH]c2ccccc12)N1CCN(c2cc(-c3cccs3)[nH]n2)CC1 | 45µM* | ? | -22% | i | -4%
Cc1nc2c(c(-c3ccc(O)cc3)n1)CN(Cc1ccc(C(F)(F)F)cc1)CC2 | ? | -31% | -1% | i | i
COc1ccccc1-c1ccc(CN2CCCCC2C(=O)NCc2ccccc2)cc1 (stereo not drawn) | 32µM* | ? | . | . | .
O=C1COc2ccc(-c3ccncc3)nc2CN1Cc1ccccc1F | ? | 89µM* | 1%[70.6 µM] | i | 3%[88.5 µM]
